Each structure is given as a SMILES string. “And” between values parts separate entries of the source, which are not always exact repeats. Equal values may be shown once. Compounds without any hit were thinned out: in the full panel of roughly 83,000, 20% have a hit.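 Each cell line was grown in a 96-well plate and treated with one concentration of compound for 48 hours. Values below 10 were considered active.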 The source made the active and inactive calls.

One assay has as its system A549/ATCC NSCLC. Put plainly: NCI-60 one-dose screen, 48 h (100 = growth as untreated, 0 = no growth, -100 = all killed). The note with it: 10 µM unless noted.
`NC(=O)c1c(NC(=O)/C=C/c2cccs2)sc2c1CCC(=O)C2`: the growth was 74.9% (inactive).

Turning to `CC1=CC(C)(C)NC(=S)N1c1ccc(Cl)cc1`, the growth was 98% (inactive) and 104% (inactive). For `Cc1cc(N2CCCCC2)nc(NCc2cc(Nc3ccnc4cc(Cl)ccc34)ccc2F)n1`, the growth is 2.71% (active). Regarding `CCCCCCCC/C=C\CCCCCCCCOc1ccccc1CC(=O)NCC[N+]1(C)CCOCC1`, the growth is 74.4% (inactive).

Take `COc1nc2ccc(C)cc2cc1/C=[N+](\[O-])c1ccccc1`: the growth is 92.4% (inactive).

Another assay concerns 786-0 renal. Described as above. The note with it: 10 µM unless noted.
Regarding `O=C(O)C1C2CCC1C(O)C2` (centres undefined), the growth was 98.2% (inactive) and 96.5% (inactive).

On to `CC1=C2[C@@H](CC1)[C@]1(C)O[C@@](C3CC3)(C[C@H]1OC(=O)CO)[C@H]2OC(=O)/C=C/c1ccccc1`, for which the growth was 73.2% (inactive). Take `CON1CCC[C@]2(C)[C@H]3CC[C@@H]4[C@H]5[C@@H](O)C(C)(C)CC[C@]5(CO)CC[C@@]4(C)[C@]3(C)CC[C@H]2C1(C)C`: the growth is 100% (inactive). In the case of `O=C(Nc1ccccc1C(=O)N/N=C(\c1ccccc1)c1ccccn1)c1ccccc1`, the growth was 9.15% (active). For the molecule `CNC(=O)c1cc(Oc2ccc3nc(NC(=O)Nc4ccc(C(F)(F)F)cc4)sc3c2)ccn1`, the growth is 35.4% (inactive).

In the case of `COc1cc(CO)cc2cc3ccccc3nc12`, the growth is 97.8% (inactive). For the molecule `Cc1ccc(S(=O)(=O)OC[C@@]2(C)CC[C@]3(C)CC[C@]4(C)C(=CC[C@@H]5[C@@]6(C)CCCNC(C)(C)[C@@H]6CC[C@]54C)[C@@H]3C2)cc1`, the growth was -79% (active). For the molecule `O=C1C(c2c[nH]c3ccccc23)=C(c2coc3cc(Br)ccc23)C(=O)N1O`, the growth was 94.6% (inactive). Still for that read-out and setting: for `Cc1ccc(Cc2cnc(NC(=O)c3cc(C)oc3C)s2)cc1` the value was 76.8% (inactive); for `CN(Cc1ccccc1)c1nc(Cl)c(C2CC(c3ccc4c(c3)OCO4)=NN2c2cc(Cl)cc(Cl)c2)s1` (centres undefined), 90% (inactive). Take `COc1ccc(/C=C/C(=O)c2cc3c(N)c(C(=O)Nc4ccccc4Cl)sc3nc2C)cc1`: the growth is -20.4% (active). Regarding `COc1ccc(/C=N/NC(=O)CN2CCN(c3cc4c(cc3F)c(=O)c(C(=O)O)cn4C3CC3)CC2)cc1O`, the growth is 101% (inactive).

As to `COc1ccc(-c2csc(NC(=O)CN3CCN(CCO)CC3)n2)cc1NS(=O)(=O)c1cccc2c(N(C)C)cccc12`, the growth was 57.7% (inactive).

As for `COc1cccc(NC(=O)c2sc3nc(C)c(C(O)c4ccccc4)cc3c2N)c1` (centres undefined), the growth is 34.4% (inactive). On the same count and under the same terms, under `COc1ccc(N2CCN(S(=O)(=O)c3oc(-c4ccccc4)nc3C#N)CC2)cc1` stands 85.5% (inactive).

`O=S(=O)(O)c1ccc(N=Nc2ccc(N=Nc3cccc4ccccc34)c(S(=O)(=O)O)c2)cc1`: the growth is 107% (inactive). On to `O=C1/C(=C/c2ccc(F)c(F)c2)CN(C(=O)C(Cl)Cl)C/C1=C\c1ccc(F)c(F)c1`, for which the growth is -96% (active). The same measure, in the same setting: under `O=S(=O)(Nc1cc(Sc2cccc3cccnc23)c(O)c2ccccc12)c1ccc(F)cc1` stands 2.18% (active); under `COc1cc(Cl)cc(-c2nn(C(=O)NS(=O)(=O)c3ccc(Cl)cc3)cc2-c2ccncc2)c1`, 67.9% (inactive). Still for that read-out and setting: for `CCN1CCN(CC(=O)Nc2nc3ccc(NCc4ccc(C)cc4)cc3s2)CC1` the value was 68% (inactive); for `COc1cc(-c2nc(SCCC(C)C)nc(Nc3ccc(F)cc3)c2C#N)cc(OC)c1OC`, 46.1% (inactive).

With `O=C(/C=C/c1ccc([N+](=O)[O-])cc1)c1ccccc1`, the growth was 89.1% (inactive). The same measure, in the same setting: for `COc1cc(-c2nn(-c3cccc(NC(=O)CCN4CCN(C)CC4)c3)cc2-c2ccncc2)ccc1Cl` the value was 12.2% (inactive); for `N#CC(Cc1cccc2ccccc12)c1cc2ccccc2[nH]1` (centres undefined), 95.3% (inactive); for `C#CCOCC1CN(C)C(=O)O1` (centres undefined), 110% (inactive).

For `Cc1ccc(/C=C/c2c(C(=O)/C=C/c3ccccc3)c(C)nc3ccccc23)cc1`, the growth was 25.8% (inactive). With `Cc1ccc(-c2nc(C#N)c(S(=O)(=O)N(C)C)o2)cc1`, the growth was 96.4% (inactive). Same read-out and setting: for `O=C(Nc1ncc(Cc2cccc(C(F)(F)F)c2)s1)c1ccc(-n2cnnn2)cc1` the value was 66.1% (inactive). Same read-out and setting: for `COc1c(F)cc(-n2c(C(=O)N3CC(F)C3)cc3cccnc32)cc1F` the value was 103% (inactive). With `N=C1/C(=C2\NC3C=CC=CC3S2)C(c2ccc(Cl)cc2)C2C(=O)N(c3ccccc3)C(=S)N12` (centres undefined), the growth was 101% (inactive).

Turning to `COc1ccc(Cl)cc1Nc1nc(C(F)(F)F)ccc1C(=O)N/N=C/c1ccc(N(C)C)cc1`, the growth is 76% (inactive). In the case of `Cc1ccc(NC(=O)c2ccc(CN3CCN(C)CC3)cc2)cc1Nc1nccc(-c2cccnc2)n1`, the growth is 95% (inactive) and 88.6% (inactive). With `C=C1C(=O)O[C@H]2[C@H]1CC/C(COC(=O)NCCCCNC(=O)OC/C1=C/CC[C@@]3(C)O[C@H]3[C@H]3OC(=O)C(=C)[C@@H]3CC1)=C\CC[C@@]1(C)O[C@@H]21`, the growth was 22.7% (inactive). Take `C[C@@H]1O[C@@H](O[C@H]2[C@@H](OC(=O)[C@]34CCC(C)(C)C[C@H]3C3=CC[C@@H]5[C@@]6(C)C[C@H](O)[C@H](O[C@@H]7O[C@H](CO)[C@@H](O)[C@H](O)[C@H]7O)[C@@](C)(CO)[C@@H]6CC[C@@]5(C)[C@]3(C)C[C@H]4O)OC[C@@H](O)[C@@H]2O)[C@H](O)[C@H](O[C@@H]2OC[C@@H](O)[C@H](O[C@@H]3OC[C@](O)(CO)[C@H]3O[C@@H]3OC[C@@H](O)[C@H](O)[C@H]3O)[C@H]2O)[C@H]1O[C@@H]1OC[C@](O)(CO)[C@H]1O`: the growth was 46.9% (inactive). For the molecule `NC(=O)c1c(NC(=O)/C=C/c2cccs2)sc2c1CCC(=O)C2`, the growth is 70.2% (inactive). `CC1=CC(C)(C)NC(=S)N1c1ccc(Cl)cc1`: the growth is 99.8% (inactive) and 97.7% (inactive). For `Cc1cc(N2CCCCC2)nc(NCc2cc(Nc3ccnc4cc(Cl)ccc34)ccc2F)n1`, the growth is -80.1% (active). `CCCCCCCC/C=C\CCCCCCCCOc1ccccc1CC(=O)NCC[N+]1(C)CCOCC1`: the growth is 55.6% (inactive). Turning to `COc1nc2ccc(C)cc2cc1/C=[N+](\[O-])c1ccccc1`, the growth is 103% (inactive).

The record behind these values is PubChem BioAssay (NCI).
